Experimental data taken from PubChem BioAssay (NCI).
Compounds without any hit were thinned out: in the full panel of roughly 83,000, 20% have a hit.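 Cells were grown in 96-well plates and exposed to the test compound at a single concentration for 48 hours; results are reported as percent growth, with values below 10 considered active.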 The source made the active and inactive calls.

Legend:
Test in all cases: NCI-60 one-dose screen, 48 h (100 = growth as untreated, 0 = no growth, -100 = all killed)
Details in all cases: 10 µM unless noted
NCI-H23 lung = test system: NCI-H23 lung
NCI-H226 lung = test system: NCI-H226 lung
NCI-H322M lung = test system: NCI-H322M lung
HOP-62 NSCLC = test system: HOP-62 NSCLC
NCI-H460 lung = test system: NCI-H460 lung
HOP-92 NSCLC = test system: HOP-92 NSCLC
NCI-H522 lung = test system: NCI-H522 lung
A549/ATCC NSCLC = test system: A549/ATCC NSCLC
786-0 renal = test system: 786-0 renal
COLO 205 colon = test system: COLO 205 colon
DU-145 prostate = test system: DU-145 prostate
K-562 leukemia = test system: K-562 leukemia
MALME-3M melanoma = test system: MALME-3M melanoma
MDA-MB-231 breast = test system: MDA-MB-231 breast
RXF 393 renal = test system: RXF 393 renal
SF-268 CNS = test system: SF-268 CNS
SF-295 CNS = test system: SF-295 CNS
SF-539 CNS = test system: SF-539 CNS
UACC-257 melanoma = test system: UACC-257 melanoma
M14 melanoma = test system: M14 melanoma

Measured: growth

CS(=O)(=O)Nc1cncc(-c2ccc3ncnc(Nc4ccc(F)c(Cl)c4)c3c2)c1
inactive: NCI-H23 lung 33.1% | NCI-H226 lung 55.7% | NCI-H322M lung 10.5% | HOP-62 NSCLC 40.1% | NCI-H460 lung 61.9% | A549/ATCC NSCLC 43.1% | 786-0 renal 62% | COLO 205 colon 32.5% | DU-145 prostate 36.5% | K-562 leukemia 35.3% | MALME-3M melanoma 44.1% | MDA-MB-231 breast 54.6% | RXF 393 renal 24.9% | SF-268 CNS 41.5% | SF-295 CNS 44.5% | SF-539 CNS 32.5% | UACC-257 melanoma 35.2% | M14 melanoma 52.5%
active: HOP-92 NSCLC -4.23% | NCI-H522 lung 8.87%

C=C(C)[C@@H]1CC[C@]2(CO)CC[C@]3(C)[C@H](CC[C@@H]4[C@@]5(C)CCC(NCCc6ccc(O)cc6)C(C)(C)[C@@H]5CC[C@]43C)[C@@H]12 (stereo not given in full)
inactive: NCI-H226 lung 66.8%
active: NCI-H23 lung -86.6% | NCI-H322M lung -76.5% | HOP-62 NSCLC -77.5% | NCI-H460 lung -89.5% | HOP-92 NSCLC -93.2% | NCI-H522 lung -81.3% | A549/ATCC NSCLC -87.1% | 786-0 renal -92.7% | COLO 205 colon -76.4% | DU-145 prostate -96.5% | K-562 leukemia -51.2% | MALME-3M melanoma -81.5% | MDA-MB-231 breast -87.3% | RXF 393 renal -91.2% | SF-268 CNS -88.8% | SF-295 CNS -95.8% | SF-539 CNS -88% | UACC-257 melanoma -78.2% | M14 melanoma -84.9%

CN1CCN(Cc2ccc(NC(=O)c3cncc(C#Cc4cncc5ncccc45)c3)cc2C(F)(F)F)CC1
inactive: NCI-H23 lung 15% | NCI-H226 lung 12.7% | NCI-H322M lung 18% | HOP-62 NSCLC 10.4% | NCI-H522 lung 19.7% | A549/ATCC NSCLC 17.7% | 786-0 renal 38.3% | DU-145 prostate 34.4% | SF-268 CNS 33.7% | SF-295 CNS 32.9%
active: NCI-H460 lung -47.3% | HOP-92 NSCLC -34.9% | COLO 205 colon -23% | K-562 leukemia -8.35% | MALME-3M melanoma -14.4% | MDA-MB-231 breast 5.93% | RXF 393 renal 8.21% | SF-539 CNS -31.8% | UACC-257 melanoma 6.41% | M14 melanoma -51.1%

CC(C)CCSc1nc(Nc2ccccc2)c(C#N)c(-c2ccccc2)n1
inactive: NCI-H23 lung 50.1% | NCI-H226 lung 90.3% | NCI-H322M lung 34.3% | HOP-62 NSCLC 19.7% | NCI-H460 lung 14.6% | HOP-92 NSCLC 21.8% | NCI-H522 lung 69.8% | A549/ATCC NSCLC 14.8% | COLO 205 colon 46% | DU-145 prostate 61.9% | K-562 leukemia 48.6% | MALME-3M melanoma 37.4% | RXF 393 renal 23.1% | SF-268 CNS 60% | SF-295 CNS 32% | SF-539 CNS 18.4% | UACC-257 melanoma 88.2% | M14 melanoma 71.4%
active: 786-0 renal 8.79% | MDA-MB-231 breast 8.82%

COc1ccc(NC(=O)c2cccc(C3CCc4c(cc(OC)c(OC)c4OC)O3)c2)cc1 (stereo not given)
inactive: NCI-H23 lung 52.1% | NCI-H226 lung 47.5% | NCI-H322M lung 53.9% | HOP-62 NSCLC 30.7% | NCI-H460 lung 18.2% | NCI-H522 lung 21.8% | A549/ATCC NSCLC 32.1% | 786-0 renal 26.1% | COLO 205 colon 41.3% | DU-145 prostate 63.2% | MALME-3M melanoma 41.7% | MDA-MB-231 breast 31% | RXF 393 renal 53% | SF-268 CNS 50.2% | SF-295 CNS 23.9% | SF-539 CNS 18.9% | UACC-257 melanoma 46.5% | M14 melanoma 28.2%
active: HOP-92 NSCLC -2.49% | K-562 leukemia 6.79%

COc1cc2ncnc(Nc3ccc(F)c(Cl)c3)c2cc1OCC(=O)N1CCN(c2ccc(F)cc2)CC1
inactive: NCI-H23 lung 97% | NCI-H226 lung 96.3% | NCI-H322M lung 36.5% | HOP-62 NSCLC 95.2% | NCI-H460 lung 101% | HOP-92 NSCLC 87.9% | NCI-H522 lung 72.2% | A549/ATCC NSCLC 79.7% | 786-0 renal 79% | COLO 205 colon 101% | DU-145 prostate 60.5% | K-562 leukemia 83.6% | MALME-3M melanoma 92.2% | MDA-MB-231 breast 79.3% | RXF 393 renal 103% | SF-268 CNS 79.5% | SF-295 CNS 94.1% | SF-539 CNS 100% | UACC-257 melanoma 114% | M14 melanoma 81.3%

COc1cc(-c2nc(NC(C)=O)sc2-c2ccnc(NCCNS(=O)(=O)c3ccccc3)n2)ccc1Cl
inactive: NCI-H23 lung 63.4% | NCI-H226 lung 57.1% | NCI-H322M lung 79.1% | HOP-62 NSCLC 34.2% | NCI-H460 lung 11.8% | HOP-92 NSCLC 25.3% | A549/ATCC NSCLC 25.6% | 786-0 renal 34.7% | DU-145 prostate 53.4% | K-562 leukemia 13.8% | MALME-3M melanoma 27.9% | MDA-MB-231 breast 35.1% | RXF 393 renal 36.7% | SF-268 CNS 38.4% | SF-295 CNS 10.9% | UACC-257 melanoma 47.1%
active: NCI-H522 lung 9.14% | COLO 205 colon 2.47% | SF-539 CNS 8.69% | M14 melanoma -20.4%
